This note sets out measurements from PubChem BioAssay AID1981 (Southern Research Specialized Biocontainment Screening …, 2009).

About 480 (22%) of roughly 2,200 compounds were called active. Only a sample is shown. Results with a measured potency or affinity are listed apart. Unmarked numbers belong to inactive results. No rule for the calls is given here.

A short description of the assay: S. Typhimurium GFP fluorescence modified counterscreen for PhoP regulon inhibitor project dose response (AID 1981).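 Also: 0% = induced DMSO wells and 100% = uninduced wells.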 The note with it: 4 h; series mostly up to 150 µM; inhibition: at the top concentration.
One may read the inhibition as the drop in the measured response relative to a control, in per cent. Consider `CCOC(=O)C1=NNC2(c3ccc(Cl)cc3)C(=O)N(c3cc(C)cc(C)c3)C(=O)C12` (centres undefined), for which the “inhibition” value was -7.93%.
The figure for `CCn1nc(C(=O)OC(C(=O)c2c[nH]c3ccccc23)c2ccccc2)c2ccccc2c1=O` (centres undefined) is 39.2%; for `COc1cccc(/C=N/NC(=O)c2ccc(-c3ccccc3)cc2)c1O` it is 11.6%; for `Cc1ccc(/C=N/NC(=O)Cn2cnc3ccccc32)o1` it is -14.7%.
As to `c1ccc2c(N3CCCCCC3)nc(-c3ccncc3)nc2c1`, the “inhibition” value was 1.68%.
Then `Brc1ccc(OCCn2ccnc2)cc1`, with 11.1%; and `Oc1ccccc1-c1nc(/C=C/c2ccccc2)nn1-c1ccccc1`, with -36.1%; and `Cc1cc(C)c(NC(=S)NC(=O)c2ccc(-c3ccccc3)cc2)c(C)c1`, with 2.08%.
The figure for `CC(C)OC(=O)c1ccc(NC(=O)c2ccccc2)cc1` is -11.2%; for `O=C(Cc1cccs1)N(c1ccccc1)C1C=CS(=O)(=O)C1` (centres undefined) it is -11.7%; for `Oc1[nH]c(=S)sc1/C=C1\C(c2ccccc2)=Nc2ccccc21` it is -4.64%.
Then `Oc1ccc(Br)cc1-c1ccn[nH]1`, with -8.94%.
`O=C(CSc1nc2ccccc2[nH]1)Nc1ccc(F)c(F)c1`: the “inhibition” value is -2.94%.
Then `Cc1ccc(O)c(-c2cc(-c3ccccc3C)[nH]n2)c1`, with 15.8%; and `Clc1c(OCCCn2ccnc2)ccc2ccccc12`, with -2.83%.
Then `Cc1ccc(C)n1-c1cc([N+](=O)[O-])ccc1-n1ccnc1`, with 1.81%.
Then `CN(CCO)Cc1csc2ccc(Br)cc12`, with 10.8%; and `O=C(Nc1cccc2ccccc12)OC1C=CS(=O)(=O)C1` (centres undefined), with 0.66%; and `CN(C)C=NC(=O)c1[nH]c2ccc(Cl)cc2c1-c1ccccc1`, with -3.96%.
`Cn1cnnc1SCC(=O)Nc1cccc(C(=O)O)c1`: the “inhibition” value is -3.44%.
With `Cc1nnc(SC(C)C(=O)Nc2ccc(S(=O)(=O)N3CCCCCC3)cc2)s1` (centres undefined), the “inhibition” value was -5.05%.
Regarding `CCOC(=O)c1cn(CC)c2cc(N3CCOCC3)c(F)cc2c1=O`, the “inhibition” value is -4.83%.
Consider `CCOC(=O)N1CCN(C(=O)c2cn(CC(C)C)c(=O)c3c2c2ccccc2n3C)CC1`, for which the “inhibition” value is -15.5%.
Then `N#CC1=C(S)N(c2ccccc2)C(c2ccc(-c3ccccc3Cl)o2)NC1=O` (centres undefined), with 38.9%.
Take `Cc1ccc(O)c(-c2cc(-c3cccc(F)c3)n[nH]2)c1`: the “inhibition” value was 17.5%.
Then `Cc1ccc2nc(C)c(CN3CCN(c4ccc([N+](=O)[O-])cc4Cl)CC3)n2c1`, with 6.83%.
Then `O=S(=O)(Nc1ccc(Cc2ccncc2)cc1)c1ccc(Br)s1`, with -5.89%.
The figure for `Nc1ccc2oc3ccc(N)cc3c(=O)c2c1` is 5.55%; for `Nc1ccc2oc(=O)c3ccccc3c2c1` it is 15.3%.
With `COc1ccc(-n2ncc(S(=O)(=O)c3ccccc3)c2-c2ccc(Cl)cc2)cc1`, the “inhibition” value is -1.69%.
As to `COc1ccc2nc(SCC(=O)N(C)C3CCCCC3)c(C#N)cc2c1`, the “inhibition” value is 11.2%.
The figure for `CCCn1c(SCC(=O)NCCc2ccccc2)nnc1-c1cccnc1` is -17.2%; for `Cc1ccc(-c2[nH]c(-c3ccc(Cl)cc3)nc2SCC(=O)NCC2CCCO2)cc1` (centres undefined) it is -22.5%.
The figure for `S=C(NN=C1C2CC3CC(C2)CC1C3)Nc1ccccc1` is -20.6%.
The figure for `Cc1ccc(C(C(=O)NCc2ccco2)N(CCc2ccccc2)C(=O)Cn2nnc3ccccc32)o1` (centres undefined) is 0.66%.
Take `O=C(Nc1cccc(-c2cn3cccnc3n2)c1)c1ccco1`: the “inhibition” value was -0.8%.
Then `Cn1c(NCc2ccccc2O)nc2ccccc21`, with -11%; and `N/C(=N\OC(=O)c1ccc(F)cc1)c1nonc1N`, with -2.93%.
For `CNC(=O)c1ccc(-c2ccc(F)cc2)s1`, the “inhibition” value was 3.2%.
Regarding `COc1cc(/C=C2/SC(=S)N(CC(=O)Nc3cccnc3)C2=O)cc(OC)c1OC`, the “inhibition” value is 0.53%.
Then `CCCCCCC(=O)N(O)C1CC(=O)N(c2ccc(C)cc2)C1=O` (centres undefined), with 32.2%.
As for `C=CCNC(=S)NNC(=O)c1cccn(Cc2ccc(Cl)cc2)c1=O`, the “inhibition” value was -6.06%.
The figure for `Nc1cc(Br)c(N)c(Br)c1` is 3.41%; for `CC(=O)NC1C(c2nc3ccccc3s2)=C(c2ccccc2)C(=O)N1c1ccc(C)cc1` (centres undefined) it is 8.75%.
The figure for `CC1Cc2ccccc2N1C(=O)COC(=O)c1ccc(S(=O)(=O)N(C)C)cc1` (centres undefined) is -8.24%.
The figure for `COC(=O)Cc1c(O)ccn(Cc2ccc(F)cc2)c1=O` is 2.05%; for `CCc1c(C)c2cc(Cl)c(O)c(CN(C)C)c2oc1=O` it is -4.76%.
Regarding `CC1=CC(C)(C)n2c(O)c(C3=NC(=S)NC3=O)c3cc(OC(=O)c4cccc5ccccc45)cc1c32`, the “inhibition” value was 3.99%.
Then `Cn1c(=N)n(CC(=O)c2ccc(Br)s2)c2ccccc21`, with 3.25%.
As to `N=c1n(CC(=O)c2ccc([N+](=O)[O-])cc2)c2ccccc2n1Cc1ccccc1`, the “inhibition” value is 6.44%.
In the case of `COc1cc(S(=O)(=O)N2CCCCC2)ccc1NC=O`, the “inhibition” value is 4.28%.
Then `NC1=Nc2ccccc2Oc2ccccc21`, with 9.55%.
The figure for `NC1=NC(=Nc2cccc(Cl)c2)c2ccccc21` is 2.71%; for `c1ccc2c(C3=NNC(=NC4CCCCC4)SC3)c[nH]c2c1` it is 22.7%.
The figure for `CN(C)S(=O)(=O)Nc1ccc(C(=O)O)cc1` is -3.1%.
On to `COc1cccc(OCC(O)CN2CCN(c3ccccn3)CC2)c1` (centres undefined), for which the “inhibition” value is 4.43%.
Then `Cn1c(SCC(=O)NC(=O)c2cccc([N+](=O)[O-])c2)nnc1-c1ccc(F)cc1`, with -12.3%; and `O=C(Cn1cc[n+](CC(=O)c2ccccc2)c1)c1ccccc1`, with 2.89%; and `C/C(=N/Nc1nc(-c2ccccc2)cc(-c2ccc(F)cc2)n1)c1cccc(N)c1`, with -15.2%.
Then `c1ccc(-c2nnc(SCCC3OCCCO3)o2)cc1`, with 0.89%; and `CC1(C)CC2CC(C)(CN2C(=O)COC(=O)c2n[nH]c(=O)c3ccccc23)C1` (centres undefined), with -11.8%; and `c1ccc(COc2ccccc2CNCc2cccnc2)cc1`, with -13.4%.
The figure for `Fc1ccccc1COc1ccc(Br)cc1CNCc1ccncc1` is 6.22%; for `O=[N+]([O-])c1ccccc1CNc1ccc(F)c(Cl)c1` it is -9.25%.
Take `O=c1cc(CSc2nc(NCc3ccccc3)c3ccccc3n2)nc2ccc(Cl)cn12`: the “inhibition” value is -1.33%.
Regarding `N#CCCN(C(=O)CN1C(=O)NC2(CCCC2)C1=O)c1ccccc1F`, the “inhibition” value is -3.3%.
Then `O=C(CCNS(=O)(=O)c1cccc2nsnc12)Nc1ccc2c(c1)OCCO2`, with -1.71%.
As to `Cc1nc2c(=O)n(C)c(=O)n(C)c2nc1Cl`, the “inhibition” value is 27.1%.
The figure for `Cc1cc(C)nc(/N=C(\N)Nc2ccc(SC(F)F)cc2)n1` is -2.31%; for `CC(=O)c1c(C)[nH]c(C(=O)CSc2nnc(-c3ccco3)n2Cc2ccccc2)c1C` it is -0.99%.
Then `O=C(O)c1cc(NCc2ccc3c(c2)OCO3)ccc1N1CCOCC1`, with -0.23%; and `Cc1ccc(S(=O)(=O)c2cn(Cc3ccc(F)cc3)c3cc4c(cc3c2=O)OCO4)cc1`, with 1.56%.
The figure for `CCn1cc(C(=O)O)c(=O)c2cc(Br)ccc21` is 23.3%.
As to `O=C(Cn1nc(Cc2cccnc2)c2ccccc2c1=O)NCc1ccc2c(c1)OCO2`, the “inhibition” value was -5.89%.
The figure for `Cc1cccc(C(=O)O/N=C2\CCSc3ccc(C)cc32)c1` is -14.1%; for `Cc1cccc(OCC(=O)N(Cc2cccs2)C2CCS(=O)(=O)C2)c1C` (centres undefined) it is -15.6%.
Turning to `O=c1c2c([nH]c3ccccc13)CCCCC2`, the “inhibition” value is 19.2%.
With `CCCOc1ccc(/C=N/O)cc1`, the “inhibition” value is -3.17%.
Take `CCN(CC)CC(=O)Nc1nc(-c2ccc(Cl)cc2)cs1`: the “inhibition” value was -7.54%.
In the case of `C/C(=N/Nc1nc(-c2ccc(Cl)cc2)cs1)c1cccs1`, the “inhibition” value is -14.2%.
In the case of `Clc1ccc(C[n+]2cc(-c3ccc(Cl)cc3)n3c2CCC3)cc1`, the “inhibition” value was 7.72%.
For the compound `Clc1ccc(-c2c[n+](Cc3ccc(Cl)cc3Cl)c3n2CCCCC3)cc1`, the “inhibition” value was -3.21%.
The figure for `O=C(C[n+]1cc(-c2ccccc2)n2c1CCCCC2)c1ccc(Cl)cc1` is -1.46%.
For the compound `CCOC(=O)Cc1ccc(NS(=O)(=O)c2ccc(SC)cc2)cc1`, the “inhibition” value is -8.64%.
The figure for `CCOC(=O)N1CCN(C(=O)c2ccc(NC(=O)c3ccc(C)cc3)cc2)CC1` is 12.8%; for `O=C(O)C1CCC(N2C(=O)C3CCCCC3C2=O)CC1` (centres undefined) it is -1.85%; for `COC(=O)c1sccc1NC(=O)c1cccnc1` it is 0.03%.
For `Cc1ccc(Nc2nnc(C3C(=O)N(C)C4(C)CC3c3cc(Br)ccc3O4)s2)cc1` (centres undefined), the “inhibition” value is -4.36%.
The figure for `Cc1ccc(S(=O)(=O)c2c(C(=O)c3ccccc3)cnc3cc4c(cc23)OCCO4)cc1` is 16.2%; for `CC1(C)CC(=O)C2=C(C1)N(Cc1ccccc1)C(=O)C2(O)C(F)(F)F` (centres undefined) it is 2%; for `CCN1C(=O)/C(=C/N2CC(C)CC(C)C2)SC1=S` (centres undefined) it is -15.7%.
In the case of `O=C(CSc1n[nH]c(=O)[nH]c1=O)N/N=C/c1ccccc1`, the “inhibition” value is -7.06%.
Then `Cc1ccccc1-n1c(C)cc(/C=N/Nc2ccc([N+](=O)[O-])cn2)c1C`, with 0.91%; and `Cc1cc([N+](=O)[O-])ccc1NC(=O)Cc1ccc(F)cc1`, with -22.2%; and `Cc1ccsc1/C=N/NC(=O)Cn1cnc2ccccc21`, with -7.04%.
In the case of `CN(CCO)c1cc(Sc2nc3ccccc3s2)c2nonc2c1[N+](=O)[O-]`, the “inhibition” value is 0.73%.
The figure for `Cc1ccc([N+](=O)[O-])cc1NC(=S)NC(=O)C(C)(C)C` is -14.7%; for `O=C(CSc1nc2ccccc2s1)Nc1ccc(N2CCOCC2)c(Cl)c1` it is -4.65%.
Then `COc1ccc(NC(=O)c2sccc2SCC#N)cc1`, with -8.07%.
Take `CC(=S)c1c(C)cc2cc(C)ccn12`: the “inhibition” value was -0.73%.
`CN(C)c1ccnc(Oc2ccc(F)cc2)c1C#N`: the “inhibition” value is -6.5%.
`CCn1c(SCc2ccc(F)cc2)nnc1C1CCN(S(=O)(=O)c2ccc(OC)cc2)CC1`: the “inhibition” value was -8.67%.
The figure for `Cc1ccc(C(C)C)c(OCC(=O)Nn2c(=O)[nH]c3ccccc3c2=O)c1` is 10%; for `COc1ccc(S(=O)(=O)N2Cc3ccccc3CC2C(=O)N2CCOCC2)cc1OC` (centres undefined) it is -0.72%.
Then `CCNC(=O)NC1(C(=O)Nc2ccc3c(c2)OCCO3)CCCCC1`, with -6.31%.
Then `CCN(CC)c1ccc(S(=O)(=O)Nc2cc(Cl)ccc2Cl)cc1NC(=S)NC(=O)C1CCCC1`, with -28.7%; and `CCN1CCN(Cc2ccc(C)cc2C)CC1`, with -22.1%.
Consider `Cc1ccc(C2NNC(=O)C2NC(=O)c2ccccc2)cc1` (centres undefined), for which the “inhibition” value was -8.3%.
As to `Cc1nc(N)sc1Cc1ccc2c(c1)OCO2`, the “inhibition” value was -1.43%.
As to `C=CCNc1sc(C(=O)c2ccc(C)cc2)c(N)c1C#N`, the “inhibition” value is 7.13%.
Then `COC(=O)C(CCSC)NC(=O)c1cccc([N+](=O)[O-])c1` (centres undefined), with 1.67%; and `NC(=O)c1cnn(Cc2ccc(Cl)cc2)c1N`, with -11.2%; and `Cc1nc2c(Cl)cccc2c2c1CC(CBr)O2` (centres undefined), with 8.79%.
Then `CC(=O)NC12CC3CC(C1)CC(C(=O)OCC(=O)c1ccc4c(c1)OCCO4)(C3)C2`, with -5.94%.
